Test results taken from the supplement of paper PMC9262897, “Low-cost anti-mycobacterial drug discovery using engineered E. coli” (Nature Communications, 2022).
Structures can show the parent of a compound that is named as a salt. ± gives the standard deviation of the averaged measurements.

Legend:
Experiment in all cases: growth (OD600 after 10 h); higher = more growth (less inhibition)
[1] = test system: E. coli TESEC Alr+ wild-type control; conditions: compound 0.1 mM; raw OD600 reference: median of DMSO wells 0.241, cell-free background 0.041
Procedure: (§1)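 TESEC Mtb Alr E. coli, or the Alr+ wild-type control, in 384-well plates with Prestwick library compounds at 0.1 mM and 1% DMSO, across arabinose induction levels of 1E3 to 1E7 nM. Growth is read as OD600 after 10 h at 37 °C in triplicate biological replicates.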

E. coli TESEC Mtb Alr [2] = conditions: compound 0.1 mM
Procedure: as §1

E. coli TESEC Mtb Asd = conditions: compound 0.1 mM
Procedure: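 TESEC E. coli strains in which the native enzyme is deleted and replaced by arabinose-inducible Mtb Asd, DapB, CysH or TrpD, each grown in its selective medium. Strains were screened against the Prestwick library at 0.1 mM and 1% DMSO in 384-well format at low and high arabinose induction. Growth is read as OD600 after 10 h in triplicate.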

[3] = test system: E. coli TESEC Alr+ wild-type control; conditions: compound 0.1 mM; raw OD600 reference: median of DMSO wells 0.49, cell-free background 0.052
Procedure: (§2)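 TESEC Mtb Alr E. coli (ΔaraC ΔtolC ΔentC Δalr ΔdadX, arabinose-inducible Mtb Alr) or the Alr+ wild-type control strain, grown in defined M9-fructose medium without D-alanine in 96-well plates with Prestwick library compounds at 0.1 mM and 1% DMSO. Low Alr induction is 0.1 µM arabinose and high induction is 10 mM arabinose.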

E. coli TESEC Mtb Alr [4] = conditions: compound 0.1 mM; remark: listed apart in the source
Procedure: as §2

[5] = arabinose 1000 nM, raw OD600 reference: median of DMSO wells 0.294, cell-free background 0.041
[6] = arabinose 10000 nM, raw OD600 reference: median of DMSO wells 0.264, cell-free background 0.041
[7] = arabinose 100000 nM, raw OD600 reference: median of DMSO wells 0.201, cell-free background 0.041
[8] = arabinose 1000000 nM, raw OD600 reference: median of DMSO wells 0.193, cell-free background 0.041
[9] = arabinose 10000000 nM, raw OD600 reference: median of DMSO wells 0.146, cell-free background 0.041
[10] = arabinose induction (level): High, raw OD600 reference: median of DMSO wells 0.331, cell-free background 0.041
[11] = arabinose induction (level): Low, raw OD600 reference: median of DMSO wells 0.417, cell-free background 0.041
[12] = arabinose 100 nM, raw OD600 reference: median of DMSO wells 0.413, cell-free background 0.052
[13] = arabinose 10000000 nM, raw OD600 reference: median of DMSO wells […], cell-free background 0.052

Row | Compound | growth [1] | growth (E. coli TESEC Mtb Alr [2]; [5]) | growth (E. coli TESEC Mtb Alr [2]; [6]) | growth (E. coli TESEC Mtb Alr [2]; [7]) | growth (E. coli TESEC Mtb Alr [2]; [8]) | growth (E. coli TESEC Mtb Alr [2]; [9]) | growth (E. coli TESEC Mtb Asd; [10]) | growth (E. coli TESEC Mtb Asd; [11]) | growth [3] | growth (E. coli TESEC Mtb Alr [4]; [12]) | growth (E. coli TESEC Mtb Alr [4]; [13])
1 | COc1ccc(C(=O)c2ccccc2)c(O)c1 [Oxybenzone] | 0.114 ± 0.003 | 0.148 ± 0.011 | 0.15 ± 0.004 | 0.151 ± 0.017 | 0.0914 ± 0.0039 | 0.0993 ± 0.0024 | 0.223 ± 0.023 | 0.334 ± 0.01 | 0.27 ± 0.011 | 0.377 ± 0.022 | 0.146 ± 0.021
2 | Cc1nccn1CC1CCc2c(c3ccccc3n2C)C1=O (stereo not given) [Ondansetron Hydrochloride] | 0.195 ± 0.004 | 0.272 ± 0.0034 | 0.252 ± 0.0038 | 0.246 ± 0.0034 | 0.304 ± 0.014 | 0.146 ± 0.0028 | 0.432 ± 0.06 | 0.191 ± 0.011 | 0.526 ± 0.11 | 0.365 ± 0.013 | 0.384 ± 0.0066
3 | COc1ccc2c3c1O[C@H]1C[C@@H](O)C=C[C@@]31CCN(C)C2 [Galanthamine hydrobromide] | 0.249 ± 0.0042 | 0.291 ± 0.0095 | 0.245 ± 0.0045 | 0.218 ± 0.014 | 0.161 ± 0.0075 | 0.1382 ± 0.00072 | 0.229 ± 0.0098 | 0.376 ± 0.094 | 0.459 ± 0.04 | 0.409 ± 0.01 | 0.34 ± 0.022
4 | COc1ccccc1N1CCN(CC(O)COc2cccc3ccccc23)CC1 (stereo not given) [Naftopidil dihydrochloride] | 0.0455 ± 0.00068 | 0.0439 ± 0.0023 | 0.0416 ± 0.00044 | 0.0537 ± 0.0089 | 0.0425 ± 0.001 | 0.0492 ± 0.0015 | 0.0476 ± 0.00036 | 0.0516 ± 0.0046 | 0.0532 ± 0.0005 | 0.4077 ± 0.0026 | 0.0524 ± 0.0021
5 | CC(CNC1CCCCC1)OC(=O)c1ccccc1 (stereo not given) [Hexylcaine hydrochloride] | 0.242 ± 0.016 | 0.303 ± 0.0092 | 0.273 ± 0.0072 | 0.191 ± 0.0085 | 0.173 ± 0.0098 | 0.1577 ± 0.0015 | 0.452 ± 0.026 | 0.489 ± 0.039 | 0.552 ± 0.022 | 0.409 ± 0.016 | 0.309 ± 0.0087
6 | CCN(CC)CCOC(=O)C(Cc1cccc2ccccc12)CC1CCCO1 (stereo not given) [Nafronyl oxalate] | 0.15 ± 0.0052 | 0.219 ± 0.0043 | 0.255 ± 0.014 | 0.157 ± 0.0057 | 0.0991 ± 0.0023 | 0.151 ± 0.0053 | 0.127 ± 0.0055 | 0.309 ± 0.11 | 0.464 ± 0.015 | 0.407 ± 0.0062 | 0.293 ± 0.015
7 | CCCCCCC[N+](CC)(CC)CCCCc1ccc(Cl)cc1 [Clofilium tosylate] | 0.03993 ± 0.00025 | 0.03923 ± 5.8e-05 | 0.039 ± 0.00017 | 0.03977 ± 0.00021 | 0.03863 ± 0.00025 | 0.0398 ± 0.00026 | 0.0468 ± 0.00026 | 0.0474 ± 0.00051 | 0.0487 ± 0.00091 | 0.0551 ± 0.0018 | 0.05213 ± 0.0004
8 | CN1Cc2c(N)cccc2C(c2ccccc2)C1 (stereo not given) [Nomifensine maleate] | 0.225 ± 0.0061 | 0.273 ± 0.0089 | 0.249 ± 0.0043 | 0.19 ± 0.036 | 0.1674 ± 0.0015 | 0.141 ± 0.0063 | 0.243 ± 0.026 | 0.357 ± 0.038 | 0.498 ± 0.078 | 0.4122 ± 0.0024 | 0.348 ± 0.019
9 | OC(c1cc(C(F)(F)F)nc2c(C(F)(F)F)cccc12)C1CCCCN1 (stereo not given) [Mefloquine hydrochloride] | 0.0408 ± 0.00093 | 0.0401 ± 0.0013 | 0.0392 ± 0.0005 | 0.0403 ± 0.00056 | 0.0392 ± 0.00017 | 0.0398 ± 0.00036 | 0.0511 ± 0.0036 | 0.055 ± 0.0046 | 0.04863 ± 0.00045 | 0.199 ± 0.23 | 0.0512 ± 0.00055
10 | NC12CC3CC(CC(C3)C1)C2 [Adamantamine fumarate] | 0.253 ± 0.0038 | 0.299 ± 0.0054 | 0.271 ± 0.005 | 0.248 ± 0.034 | 0.209 ± 0.014 | 0.145 ± 0.0061 | 0.353 ± 0.052 | 0.457 ± 0.0081 | 0.469 ± 0.056 | 0.407 ± 0.0076 | 0.368 ± 0.026
11 | CC(C)CC(=O)N[C@H](C(=O)N[C@H](C(=O)N[C@@H](CC(C)C)[C@@H](O)CC(=O)N[C@@H](C)C(=O)N[C@@H](CC(C)C)[C@@H](O)CC(=O)O)C(C)C)C(C)C [Pepstatin A] | 0.226 ± 0.0077 | 0.307 ± 0.0049 | 0.271 ± 0.0051 | 0.234 ± 0.043 | 0.202 ± 0.02 | 0.15 ± 0.0034 | 0.419 ± 0.028 | 0.427 ± 0.064 | – | 0.412 ± 0.005 | 0.345 ± 0.036
12 | CC(C(=O)O)c1ccc(N2Cc3ccccc3C2=O)cc1 (stereo not given) [Indoprofen] | 0.219 ± 0.011 | 0.264 ± 0.018 | 0.249 ± 0.0066 | 0.178 ± 0.0022 | 0.189 ± 0.0034 | 0.128 ± 0.0066 | 0.345 ± 0.075 | 0.353 ± 0.053 | – | 0.424 ± 0.013 | 0.361 ± 0.007
13 | CCCCNc1cc(C(=O)O)cc(S(N)(=O)=O)c1Oc1ccccc1 [Bumetanide] | 0.234 ± 0.0058 | 0.261 ± 0.021 | 0.251 ± 0.0081 | 0.167 ± 0.018 | 0.159 ± 0.0062 | 0.138 ± 0.0095 | 0.226 ± 0.01 | 0.449 ± 0.062 | – | 0.426 ± 0.0046 | 0.333 ± 0.02
14 | CN/C(=N\CCSCc1nc[nH]c1C)NC#N [Cimetidine] | 0.249 ± 0.0059 | 0.295 ± 0.023 | 0.252 ± 0.0057 | 0.216 ± 0.028 | 0.179 ± 0.00087 | 0.142 ± 0.0033 | 0.376 ± 0.1 | 0.376 ± 0.045 | – | 0.409 ± 0.0072 | 0.337 ± 0.019
15 | Nc1ccc(S(=O)(=O)Nc2ccnn2-c2ccccc2)cc1 [Sulfaphenazole] | 0.231 ± 0.0032 | 0.236 ± 0.0082 | 0.1522 ± 0.0011 | 0.197 ± 0.031 | 0.0993 ± 0.0064 | 0.149 ± 0.0051 | 0.335 ± 0.033 | 0.354 ± 0.0096 | – | 0.429 ± 0.0073 | 0.233 ± 0.15
16 | NC(=O)c1ncn([C@@H]2O[C@H](CO)[C@@H](O)[C@H]2O)n1 [Ribavirin] | 0.17 ± 0.02 | 0.0986 ± 0.0022 | 0.0798 ± 0.0011 | 0.117 ± 0.0028 | 0.0816 ± 0.0003 | 0.106 ± 0.0017 | 0.404 ± 0.036 | 0.426 ± 0.071 | – | 0.415 ± 0.046 | 0.24 ± 0.021
17 | C[C@H](CCC(=O)O)[C@H]1CC[C@H]2[C@@H]3[C@@H](O)C[C@@H]4C[C@H](O)CC[C@]4(C)[C@H]3CC[C@]12C [Urosiol] | 0.2 ± 0.0037 | 0.279 ± 0.0063 | 0.188 ± 0.0089 | 0.188 ± 0.0055 | 0.1123 ± 0.00023 | 0.14 ± 0.0032 | 0.3936 ± 0.0024 | 0.363 ± 0.018 | – | 0.399 ± 0.0058 | 0.182 ± 0.019
18 | CCN(CC)CCNC(=O)c1cc(Cl)c(N)cc1OC [Metoclopramide monohydrochloride] | 0.2268 ± 0.0011 | 0.278 ± 0.016 | 0.252 ± 0.017 | 0.195 ± 0.015 | 0.179 ± 0.0077 | 0.144 ± 0.0028 | 0.252 ± 0.015 | 0.485 ± 0.011 | – | 0.409 ± 0.0098 | 0.358 ± 0.0081
